The record followed here is the supplement of paper PMC7366291.

Each structure is given as a SMILES string. Structures can show the parent of a compound that is named as a salt. ± gives the standard deviation.

The assay has as its system Danio rerio Tg(wt1b:EGFP) embryo, pronephros. The experiment in a line: glomerular separation, fold change vs DMSO control; higher = glomeruli further apart (abnormal). As to conditions: 25 µM; exposure: 24-48 hpf. The method in brief: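 In HEPES-buffered E3 with 0.003% PTU and 0.5% DMSO, dechorionated Tg(wt1b:EGFP) zebrafish embryos were exposed to 25 μM compound from 24 to 48 hpf at 28.5°C. Pronephroi were then imaged dorsally at 470 nm in 10 z-slices, in 96-well plates filled with agarose. On maximum projections, a Fiji macro turned 16 manually placed reference points into distances and angles, and values more than 2 SD from the feature mean were excluded. Features are fold changes relative to the mean of DMSO-treated embryos from the same day.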
On to `CN(C)CCOC(c1ccc(Cl)cc1)c1ccccn1` (stereo not given) [Carbinoxamine maleate salt], for which the glomerular separation came to 0.746 ± 0.34. `CCOC(=O)C1=C(C)NC(C)=C(C(=O)OC)C1c1cccc(Cl)c1Cl` (stereo not given) [Felodipine]: the glomerular separation was found to be 5.36 ± 2.5. With `Cc1cc(/C=C/c2ccc3cc(N(C)C)ccc3[n+]2C)c(C)n1-c1ccccc1` [Pyrvinium pamoate] the figure was 1.12 ± 0.41; with `CC(=O)OCC(=O)[C@@]12N=C(C)O[C@@H]1C[C@H]1[C@@H]3CCC4=CC(=O)C=C[C@]4(C)[C@H]3[C@@H](O)C[C@@]12C` [Deflazacort], 1.15 ± 0.41; with `COc1ccc(OC)c(C(O)CNC(=O)CN)c1` (stereo not given) [Midodrine hydrochloride], 0.483 ± 0.2. The compound `C[C@@H]1C[C@H]2[C@@H]3C[C@H](F)C4=CC(=O)C=C[C@]4(C)[C@@]3(F)[C@@H](O)C[C@]2(C)[C@@]1(O)C(=O)CO` [Flumethasone] had a glomerular separation of 0.902 ± 0.3. For `N/C(=N\C(=O)c1nc(Cl)c(N)nc1N)NCc1ccccc1` [Benzamil hydrochloride] the value was 0.935 ± 0.43; for `C[C@H]1O[C@@H](O[C@H]2[C@@H](O)C[C@H](O[C@H]3[C@@H](O)C[C@H](O[C@H]4CC[C@@]5(C)[C@H](CC[C@@H]6[C@@H]5C[C@@H](O)[C@]5(C)[C@@H](C7=CC(=O)OC7)CC[C@]65O)C4)O[C@@H]3C)O[C@@H]2C)C[C@H](O)[C@@H]1O` [Digoxin], 1.43 ± 0.52; for `NC(Cc1cc(I)c(Oc2cc(I)c(O)c(I)c2)c(I)c1)C(=O)O` (stereo not given) [Thyroxine (L)], 1.12 ± 0.3. `CN(C)CCC=C1c2ccccc2C=Cc2ccccc21` [Cyclobenzaprine hydrochloride] came in with a glomerular separation of 1.02 ± 0.31. On to `CCCCOC(=O)c1ccc(O)cc1` [Butylparaben], for which the glomerular separation was determined as 1.67 ± 0.4. `COCC(=O)Nc1c(I)c(C(=O)NCC(O)CO)c(I)c(C(=O)N(C)CC(O)CO)c1I` (stereo not given) [Iopromide] had a glomerular separation of 0.857 ± 0.4. Compound `O=c1cc(-c2ccc(O)c(O)c2)oc2cc(O)cc(O)c12` [Luteolin] returned a glomerular separation of 0.869 ± 0.36. Consider `CCc1cccc(CC)c1NC(=O)CN(CC(=O)O)CC(=O)O` [Etifenin], for which the glomerular separation was 1.34 ± 0.55. Compound `CC(=O)/N=c1/sc(S(N)(=O)=O)nn1C` [Methazolamide] registered a glomerular separation of 0.898 ± 0.5. As for `Cc1cnc(C(=O)O)c[n+]1[O-]` [Acipimox], the glomerular separation came out at 1.01 ± 0.23. Consider `CN(CCOc1ccc(CC2SC(=O)NC2=O)cc1)c1ccccn1` (stereo not given) [Rosiglitazone Hydrochloride], for which the glomerular separation amounted to 1.04 ± 0.39.

Consider `CS(=O)(=O)c1ccc(C2=C(c3ccccc3)C(=O)OC2)cc1` [Rofecoxib], for which the glomerular separation was 0.981 ± 0.22. With `CCN1CCC[C@H]1CNC(=O)c1c(O)c(Cl)cc(Cl)c1OC` [Raclopride] the figure was 1.26 ± 0.47. In turn, `NCCC[C@H](N)CC(=O)N[C@H]1CNC(=O)[C@H]([C@H]2C[C@H](O)NC(N)=N2)NC(=O)/C(=C/NC(N)=O)NC(=O)[C@H](CO)NC(=O)[C@H](CO)NC1=O` [Viomycin sulfate] returned a glomerular separation of 1.23 ± 0.3. Turning to `Cc1cccc(C)c1NC(=O)CN1CCN(CCCC(c2ccc(F)cc2)c2ccc(F)cc2)CC1` [Lidoflazine], the glomerular separation turned out to be 3 ± 1.2.

The compound `CCN(CC)CCOC(=O)c1ccc(N)cc1` [Procaine hydrochloride] registered a glomerular separation of 0.828 ± 0.2. For `CCOC(=O)Nc1ccc2c(c1)N(C(=O)CCN1CCOCC1)c1ccccc1S2` [Moricizine hydrochloride] the value was 0.635 ± 0.18; for `C[C@H](Cc1cc2c(c(C(N)=O)c1)N(CCCO)CC2)NCCOc1ccccc1OCC(F)(F)F` [Silodosin], 0.726 ± 0.14; for `COc1ncnc(NS(=O)(=O)c2ccc(N)cc2)c1OC` [Sulfadoxine], 0.694 ± 0.18. `CCC(=O)[C@@]1(C)[C@H](C)C[C@H]2[C@@H]3CCC4=CC(=O)C=C[C@]4(C)[C@H]3[C@@H](O)C[C@@]21C` [Rimexolone] yielded a glomerular separation of 1.28 ± 0.36. With `COC(=O)Nc1nc2cc([S+]([O-])c3ccccc3)ccc2[nH]1` (stereo not given) [Oxfendazol] the figure was 1.06 ± 0.33; with `Cc1oncc1C(=O)Nc1ccc(C(F)(F)F)cc1` [Leflunomide], 2.27 ± 1; with `Clc1ccc(C(Cn2ccnc2)OCc2c(Cl)cccc2Cl)c(Cl)c1` (stereo not given) [Isoconazole], 3.36 ± 1.9. With `Cc1cn([C@H]2C[C@H](N=[N+]=[N-])[C@@H](CO)O2)c(=O)[nH]c1=O` [Zidovudine, AZT] the figure was 1 ± 0.41; with `CN1C(C)(C)CCCC1(C)C` [Pempidine tartrate], 0.75 ± 0.25; with `CN(C)CCN(Cc1cccs1)c1ccccn1` [Methapyrilene hydrochloride], 0.984 ± 0.37. For the compound `O=C(c1ccc(OCCN2CCCCC2)cc1)c1c(-c2ccc(O)cc2)sc2cc(O)ccc12` [Raloxifene hydrochloride], the glomerular separation came to 0.793 ± 0.18.

`CCCN(CCC)C(=O)C(CCC(=O)O)NC(=O)c1ccccc1` (stereo not given) [Proglumide]: the glomerular separation stood at 0.949 ± 0.28. As to `NC(=O)c1cc[n+](CC2=C(C(=O)[O-])N3C(=O)[C@@H](NC(=O)[C@@H](c4ccccc4)S(=O)(=O)O)[C@H]3SC2)cc1` [Cefsulodin sodium salt], the glomerular separation came out at 0.67 ± 0.22. As for `O=C(NCCNCC(O)COc1ccc(O)cc1)N1CCOCC1` (stereo not given) [Xamoterol hemifumarate], the glomerular separation came out at 1.01 ± 0.28. Compound `CC(N/C(=N\C#N)Nc1ccncc1)C(C)(C)C` (stereo not given) [Pinacidil] yielded a glomerular separation of 0.881 ± 0.21. Turning to `CN(C)CCN(Cc1ccc(Cl)cc1)c1ccccn1` [Chloropyramine hydrochloride], the glomerular separation was 0.981 ± 0.57. For the compound `CN(C)[C@@H]1C(O)=C(C(N)=O)C(=O)[C@@]2(O)C(O)=C3C(=O)c4c(O)ccc(Cl)c4[C@@H](O)[C@H]3C[C@@H]12` [Demeclocycline hydrochloride], the glomerular separation came out at 0.928 ± 0.36. For `NS(=O)(=O)c1cc(C(=O)O)c(NCc2ccco2)cc1Cl` [Furosemide] the value was 0.867 ± 0.13.
